Molecules are shown by their SMILES. Values without a mark were called inactive. Records with an inconclusive call do not appear. Activity calls are given as the source filed them. Calls follow the shape of the dose curve; as a rule, active = well fitted curve in the direction sought with a large enough effect in the repeat runs; inconclusive = weak or mixed curves; inactive = no such curve, though single readings can be large; an effect the other way counts as inactive or inconclusive.

In PubChem BioAssay (Tox21) one finds Potency and max activation data, which are given here for 29 molecules.

Test [1] can be described thus: Human pregnane X receptor (PXR) small molecule agonists, qHTS cell viability counter screen (AID 1346977). Also: nearly all actives have a fitted effect of over 50% in size. Also: potency is read from the fitted curve at half-maximal effect. In a few lines:
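After a 5hr pre-incubation, PXR-Luc HepG2 cells received compounds plus positive control in DMSO and were kept 24hr at 37C. Cell viability was quantified by fluorescence from CellTiter-Fluor added for the final hour.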

Test [2] can be described thus: Caspase-3/7 induction in HepG2 cells by small molecules, qHTS assay (AID 1346978). Also: nearly all actives have a fitted effect of over 15% in size. The procedure, abridged:
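Caspase-3/7 induction was measured by Caspase-Glo 3/7 luminescence (30 min, room temperature) after a 17 hr compound exposure of wild-type HepG2 cells seeded at 2,000 per well and pre-incubated 5 hr.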

The nature of test [3]: Caspase-3/7 induction in CHO-K1 cells by small molecules, qHTS cell viability counter screen (AID 1346979). Also: nearly all actives have a fitted effect of over 35% in size. Also: potency is read from the fitted curve at half-maximal effect. In a few lines:
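Multiplexed with Caspase-Glo 3/7 in CHO-K1 cells, this counter screen added CellTiter-Fluor after 16hr of compound exposure and recorded fluorescence 1hr later.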

A short description of test [4]: Caspase-3/7 induction in CHO-K1 cells by small molecules, qHTS assay (AID 1346980). Also: nearly all actives have a fitted effect of over 15% in size. Also: potency is read from the fitted curve at half-maximal effect. The procedure, abridged:
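Luminescent Caspase-Glo 3/7 read (30min, room temperature) quantified apoptosis induction. Cells were wild-type CHO-K1, treated with compound for 17hr at 37 C and 5% CO2.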

Test [5] can be described thus: Caspase-3/7 induction in HepG2 cells by small molecules, qHTS cell viability counter screen (AID 1346981). Also: nearly all actives have a fitted effect of over 30% in size. Also: potency is read from the fitted curve at half-maximal effect. The procedure, abridged: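 Treatment of HepG2 cells with DMSO-delivered compounds ran 16 hr at 37 C following a 5-hr pre-incubation of 2,000 cells/well. CellTiter-Fluor fluorescence, read after 1 hr, served as the viability measure in a qHTS format.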
Test [6] has as its target Cytochrome P450 2D6 (Homo sapiens) (UniProt P10635). The experiment in a line: Cytochrome P450 Family 2 Subfamily D Member 6 (CYP2D6) small molecule antagonists: luciferase reporter qHTS assay (AID 1671196). Also: nearly all actives have a fitted effect of over 50% in size. Also: potency is read from the fitted curve at half-maximal effect. In a few lines:
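Chemicals tested for interference with CYP2D6 activity; proluciferin substrate, NADPH regeneration, 1 h at room temperature, luminescent detection.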

Test [7] addresses Nuclear receptor subfamily 1 group I member 2 (Homo sapiens) (UniProt O75469). The experiment in a line: Human pregnane X receptor (PXR) small molecule agonists, qHTS assay (AID 1346982). Also: nearly all actives have a fitted effect of over 35% in size. Also: potency is read from the fitted curve at half-maximal effect. The procedure, abridged: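 Stable HepG2 line reporting PXR-mediated CYP3A4 expression via luciferase. Treatment: 24 hr with compounds in DMSO at 37 C. Detection: ONE-Glo luminescence.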
For test [8] the target is unchanged. The experiment in a line: Human pregnane X receptor (PXR) activation by small molecules, qHTS assay (AID 1346985). Also: nearly all actives have a fitted effect of over 40% in size. Also: potency is read from the fitted curve at half-maximal effect. The procedure, abridged:
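DPX-2 cells (HepG2 co-transfected with a PXR response element and a CYP3A4-promoter luciferase construct) were seeded at 2,000 per well, rested 5 hr at 37C, then exposed to DMSO-dissolved compounds for 24 hr. Activation was read as luciferase luminescence.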

Test [9] shares this target. The experiment in a line: CYP3A4 induction through human pregnane X receptor (PXR) by small molecules, qHTS assay (AID 1346984). Also: nearly all actives have a fitted effect of over 40% in size. Also: potency is read from the fitted curve at half-maximal effect. In a few lines: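 After 24 h at 37C with compound, DPX-2 cells (HepG2, co-transfected PXR response element and CYP3A4 promoter-luciferase) got 3uM final P450-Glo Luciferin-IPA for 3 h; One-Glo luminescence followed.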
In test [10] the target is Nuclear receptor subfamily 1 group I member 2 (Rattus norvegicus) (UniProt Q9R1A7). The experiment in a line: Rat pregnane X receptor (rPXR) activation by small molecules, qHTS assay (AID 1346983). Also: nearly all actives have a fitted effect of over 20% in size. The conditions noted are these: rPXR luciferase reporter cells, One-Glo luminescence, 24 h; max activation: stronger effect = higher value. In a few lines: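 Luminescent readout (One-Glo luciferase, 30 min room temperature) followed 24 hr compound treatment at 37 C of rPXR cells plated 2,000 per well and preincubated 5hr; qHTS format with compounds delivered in DMSO.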
% is scaled to controls: 0 for no effect and ±100 for the full control effect.

Chain of Nuclear receptor subfamily 1 group I member 2 (Rattus norvegicus) (Q9R1A7 whole entry, looked up): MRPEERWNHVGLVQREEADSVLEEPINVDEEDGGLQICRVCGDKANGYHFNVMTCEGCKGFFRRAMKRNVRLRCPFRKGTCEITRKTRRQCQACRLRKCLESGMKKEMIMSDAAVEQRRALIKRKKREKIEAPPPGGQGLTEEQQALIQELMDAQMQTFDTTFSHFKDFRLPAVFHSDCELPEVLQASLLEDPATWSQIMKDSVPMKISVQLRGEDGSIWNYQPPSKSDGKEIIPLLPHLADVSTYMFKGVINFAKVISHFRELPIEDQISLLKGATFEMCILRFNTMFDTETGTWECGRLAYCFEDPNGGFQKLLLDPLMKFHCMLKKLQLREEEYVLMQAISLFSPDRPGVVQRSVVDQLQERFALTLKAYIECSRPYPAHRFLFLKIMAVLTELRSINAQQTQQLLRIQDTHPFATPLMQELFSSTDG
Chain of Cytochrome P450 2D6 (Homo sapiens) (P10635 whole entry, looked up): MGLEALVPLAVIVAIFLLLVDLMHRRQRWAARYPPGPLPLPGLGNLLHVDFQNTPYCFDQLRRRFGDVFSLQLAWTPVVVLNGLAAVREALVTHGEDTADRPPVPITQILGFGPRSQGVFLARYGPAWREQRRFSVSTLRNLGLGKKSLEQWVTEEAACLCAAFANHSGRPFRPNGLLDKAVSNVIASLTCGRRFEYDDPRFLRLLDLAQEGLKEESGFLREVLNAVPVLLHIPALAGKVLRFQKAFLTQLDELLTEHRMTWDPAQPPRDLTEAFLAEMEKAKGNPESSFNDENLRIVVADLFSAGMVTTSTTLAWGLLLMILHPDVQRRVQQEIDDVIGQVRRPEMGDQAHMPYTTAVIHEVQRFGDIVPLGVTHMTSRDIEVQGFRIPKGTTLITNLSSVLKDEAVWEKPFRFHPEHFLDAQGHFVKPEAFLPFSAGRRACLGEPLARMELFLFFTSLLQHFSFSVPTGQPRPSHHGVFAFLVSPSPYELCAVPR
Chain of Nuclear receptor subfamily 1 group I member 2 (Homo sapiens) (O75469 whole entry, looked up): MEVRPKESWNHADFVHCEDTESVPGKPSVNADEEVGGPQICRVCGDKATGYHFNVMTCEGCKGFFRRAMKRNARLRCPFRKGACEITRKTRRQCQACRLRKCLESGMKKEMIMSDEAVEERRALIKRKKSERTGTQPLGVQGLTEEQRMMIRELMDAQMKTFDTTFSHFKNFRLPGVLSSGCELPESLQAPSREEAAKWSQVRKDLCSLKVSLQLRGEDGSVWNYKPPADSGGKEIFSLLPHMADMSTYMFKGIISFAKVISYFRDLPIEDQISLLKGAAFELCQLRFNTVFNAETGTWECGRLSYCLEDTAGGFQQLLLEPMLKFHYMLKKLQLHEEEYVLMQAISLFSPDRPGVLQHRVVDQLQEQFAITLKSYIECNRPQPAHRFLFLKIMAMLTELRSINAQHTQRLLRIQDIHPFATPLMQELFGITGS

Consider `CC(COCCO)OCCO` (centres undefined), for which the Potency result in test [1], in [2], in test [3], in test [4] and in [5] was “inactive” throughout. Moreover, in test [6], the Potency was 25.8 µM (active).
Turning to `c1ccc(-c2ccccn2)nc1`, the Potency result in test [1], in [2], in [3] and in [5] was “inactive” throughout. Also, the Potency in test [7] is 24.3 µM (active).
With `CCOC(=O)C1=C[C@]2(CC)CCCN3CCc4c(n1c1ccccc41)[C@@H]32`, the Potency is 26.6 µM (active) in test [1], 2.37 µM (active) in test [7] and 2.75 µM (active) in test [6]. Besides, the Potency entry in test [2], in [4] and in test [5] was “inactive” in each case.
Consider `CN(C)c1ccc(CCO)cc1`, for which the Potency result in [2], in test [3], in [4], in test [5] and in test [7] was “inactive” throughout.
On to `CCOc1ccc(N)c([N+](=O)[O-])c1`, for which the Potency entry in test [1], in test [2], in test [4] and in test [7] was “inactive” throughout. Further, the Potency in [6] was 71 µM (active).
`Cn1c(=O)cc(Oc2ccc(F)cc2F)c2cnc(NCC(C)(C)O)nc21`: the Potency entry in test [1], in [2], in test [4] and in [5] was “inactive” in each case. The Potency in test [7] was 43.3 µM (active).
Turning to `COc1ccc(C(=O)c2ccc(OC)cc2O)c(O)c1`, the Potency entry in test [1], in test [2] and in test [4] was “inactive” each time. Further, in test [7], the Potency is 27.5 µM (active).
Turning to `Clc1ccc2c(c1)CCc1cccnc1C2=C1CCNCC1`, the Potency was 29.8 µM (active) in test [1] and 14.1 µM (active) in test [8]. The Potency entry in test [4] and in test [7] was “inactive” throughout.
Regarding `CCCCCCCCCCO[C@@H]1O[C@H](CO)[C@@H](O)[C@H](O)[C@H]1O`, the Potency result in test [1], in test [2], in test [4], in test [5] and in test [6] was “inactive” in each case.
Turning to `Cc1cccc(Nc2ccccc2)c1`, the Potency result in test [1], in [3], in test [4] and in [5] was “inactive” throughout.
With `COc1cc(C(=O)OCCCN2CCCN(CCCOC(=O)c3cc(OC)c(OC)c(OC)c3)CC2)cc(OC)c1OC`, the Potency entry in test [2] and in test [4] was “inactive” throughout. Moreover, the Potency in test [3] is 23.7 µM (active); in test [5], 26.6 µM (active); in [7] it was 29.8 µM (active).
In the case of `CCCCCCCCCCCCCCOS(=O)(=O)O`, the Potency entry in test [1], in [2], in [4], in test [5], in test [7] and in [6] was “inactive” each time.
Consider `CNCCCN1c2ccccc2CCc2ccccc21`, for which the Potency in [1] was 23.7 µM (active). Further, the Potency result in test [4], in [7], in test [9] and in test [8] was “inactive” in each case.
Turning to `COc1cccc(N(C)C(=S)Oc2ccc3c(c2)CCCC3)n1`, the Potency result in test [1], in [2], in [4], in test [5] and in [6] was “inactive” in each case. In addition, the Potency was 8.41 µM (active) in [7] and 1.26 µM (active) in test [8].
For `O=C(O)C1(C(=O)Nc2ccc(Cl)cc2Cl)CC1`, the Potency entry in [1], in test [2], in [4] and in test [5] was “inactive” each time. In addition, the Potency in test [7] was 24.3 µM (active).
Consider `CC(C)(COC(=O)c1ccccc1)COC(=O)c1ccccc1`, for which the Potency result in [1], in [2], in [4], in test [5], in test [7] and in [6] was “inactive” each time.
In the case of `Brc1c2ccccc2cc2ccccc12`, the Potency result in test [1], in test [3], in test [4], in test [5] and in [6] was “inactive” each time. In test [7], the Potency was 61.8 µM (active).
`CO[C@@H]1[C@H](OC(=O)/C=C/C=C/C=C/C=C/C(=O)O)CC[C@]2(CO2)[C@H]1[C@@]1(C)O[C@@H]1CC=C(C)C`: the Potency result in [1], in test [2], in test [4], in test [5], in test [9] and in [8] was “inactive” in each case. For the same molecule, the Potency in test [7] is 15.4 µM (active).
On to `OC(CN1CCC(Cc2ccc(F)cc2)CC1)c1ccc(Cl)cc1` (centres undefined), for which the Potency in [1] was 29.8 µM (active). The Potency result in [2], in test [4], in test [7] and in test [8] was “inactive” throughout.
`C/C=C(/C(=C/C)c1ccc(OC(C)=O)cc1)c1ccc(OC(C)=O)cc1`: the Potency result in [1], in test [2], in [4], in [5], in test [7] and in [6] was “inactive” each time.
On to `CCCOC(C(=O)OC1CCN(C)CC1)(c1ccccc1)c1ccccc1`, for which the Potency in test [1] is 23.7 µM (active); in [9], 28.2 µM (active); in [8] it was 14.1 µM (active); in test [6], 7.76 µM (active). Also, the Potency entry in test [2] and in test [4] was “inactive” throughout.
Take `C[C@H]1C[C@H]2[C@@H]3CCC4=CC(=O)C=C[C@]4(C)[C@@]3(Cl)[C@@H](O)C[C@]2(C)[C@@]1(O)C(=O)CO`: the Potency result in [1], in [2], in test [4] and in test [5] was “inactive” each time. The Potency in test [9] was 15.8 µM (active); in test [8], 11.2 µM (active); in [6] it was 30.9 µM (active).
On to `CC(=O)OC[C@H]1O[C@@H](n2ncc(=O)[nH]c2=O)[C@H](OC(C)=O)[C@@H]1OC(C)=O`, for which the Potency result in test [1], in test [2], in test [4], in test [5], in [7] and in test [9] was “inactive” throughout. Moreover, in test [8], the Potency result is “inactive”. Besides, the max activation in test [10] was -1.15%.
For `CCCCNc1ccc(C(=O)OCCOCCOCCOCCOCCOCCOCCOCCOCCOC)cc1`, the Potency result in test [1], in test [2], in test [4], in test [5], in test [7] and in test [9] was “inactive” throughout. In [8], the Potency entry was “inactive”. The max activation in [10] was -3.41%.
For `COC(=O)C1=C(C)NC(COC(N)=O)=C(C(=O)OC(C)C)C1c1cccc(Cl)c1Cl` (centres undefined), the Potency entry in [1] and in [4] was “inactive” throughout. Besides, in [3], the Potency is 13.3 µM (active).
In the case of `CC1OC(=O)C(C)OC1=O` (centres undefined), the Potency result in test [1], in test [2], in test [4], in test [5], in test [7] and in test [6] was “inactive” in each case.
On to `COc1ccc(S(=O)(=O)N2C(=O)[C@@](c3ccccc3OC)(N3C[C@H](O)C[C@H]3C(=O)N(C)C)c3cc(Cl)ccc32)c(OC)c1`, for which the Potency in test [1] is 54.5 µM (active); in test [3], 30.6 µM (active); in test [4], 61.1 µM (active); in test [5] it was 30.6 µM (active); in test [7], 61.1 µM (active).
With `CN1CCC(=C2c3ccccc3Sc3ccccc32)CC1`, the Potency in test [1] was 23.7 µM (active); in test [9] it was 10 µM (active); in test [8] it was 14.1 µM (active); in [6], 3.47 µM (active). For the same molecule, the Potency entry in test [2], in test [4] and in [7] was “inactive” each time. The max activation in test [10] is -5.4%.
Take `CC(C)=CCC/C(C)=C/CC/C(C)=C/CO`: the Potency entry in test [1], in test [2], in test [4] and in [5] was “inactive” in each case. The figures for the Potency in [7] and in [6] were 43.3 µM (active) and 39.9 µM (active), respectively.
